# Laboratory results: PubChem BioAssay AID540303 (National Center for Advancing Translational Sciences (NCATS), 2011)
# In all, about 330,000 compounds went through this assay and about 1,000 (0.3%) were called active. Inconclusive results (about 3%) are left out. Many of the other results were omitted from the sample, so actives are more common in it than they were. Unmarked numbers belong to inactive results. Calls come from the whole dose curve; as a rule, active = well fitted inhibition curve with a large enough effect; inconclusive = small, poorly fitted or top-dose-only effect; inactive = no such curve, though single readings can be large or run the other way; tested in mouse RAW 264.7 cells.
# Assay: qHTS for Inhibitors of Cell Surface uPA Generation; note: nearly all actives have a fitted effect of over 55% in size
# Details: cell surface uPA generation assay; series mostly up to 38.3 µM; activity change, negative = inhibition: at the top concentration
# From the text: The overall objective of this project is to perform a quantitative high throughput screen (qHTS) to identify novel compounds that inhibit the generation of cell surface urokinase activity. The urokinase plasminogen activator (uPA) is one of the two primary endogenous systems that mediate plasminogen activation into plasmin. Members of this system, including uPA and its receptor (uPAR), are overexpressed in several malignant tumors. This system plays a major role in adhesion, migration, invasion and metastasis of cancer cells. Small molecule inhibitors of the uPA system will serve as probes to understand the molecular mechanisms of the uPA cascade and better understanding the microenvironmental circumstances that facilitate the activation of plasminogen by uPA, and finally may provide novel candidate agents for anticancer drug therapy.
# […] […] Upon inhibition of the uPA activation cascade, the subsequent cell surface uPA activity-dependent translocation of LF into the cytoplasm is inhibited. ATP-Lite is used to measure intracellular ATP concentrations, which remain increased if LF entry into the cytoplasm is inhibited. This validation assay was performed using a small set of validation compounds.
# NIH Chemical Genomics Center [NCGC]
# NIH Molecular Libraries Probe Centers Network [MLPCN]
# Assay Submitter (PI): Thomas Bugge, National Institute of Dental and Craniofacial Research, NIH
# Cultured RAW 264.7 were dispensed into 1536-well clear bottom, white walled tissue culture plates at a density of 4000 cells/well and were incubated overnight (12-16 h) at 37 C in a 5% CO2 incubator. Serially diluted compounds in 23 nl DMSO were added to cells. […] Compound and reagent-treated plates were incubated for 24 h at 37 C in a 5% CO2 incubator. Perkin Elmer ATPlitetrade mark 1 step (3 ul) was then added to each well. Luminescence was detected using a Perkin Elmer ViewLuxtrade mark plate reader.
# 1.Dispensing RAW 264.7 cells into 1536-well, white walled tissue culture plates at a density of 4000 cells/well (4 uL).
# 2.Incubation at 37 C in a 5% CO2 incubator overnight.
# 3.Serially diluting compounds (1:5 serial dilution; 0.0024 uM to […] final concentration) in 23 nl DMSO.
# 5.Incubating the compound and reagent-treated plates for 24 hours at 37 C in a 5% CO2 incubator.
# 6.Adding ATP-Lite (3 ul).
# 7.Reading plates by ViewLux with an exposure length of 5 seconds.
# % is set by controls: 0 for no effect and ±100 for the full control effect; potency is the fitted concentration of half-maximal effect.
Structure (SMILES),Potency,"activity change, negative = inhibition"
O=C(CCC(=O)N1CCN(S(=O)(=O)c2ccc(Cl)cc2)CC1)NCc1cccc(C(F)(F)F)c1,12.6 µM (active),
COC(=O)c1cc(OCC(=O)NC2CCCc3ccccc32)cc(C(=O)OC)c1 (stereo unspecified),,1.62%
COc1ccc(CNc2nc(NCc3ccc(OC)cc3)c3ncn(C4CCCC4)c3n2)cc1,1.41 µM (active),
CCc1c(Nc2ccccc2Cl)nc(N)[nH]c1=O,,-10.9%
CC1C(C)N(C(=O)CCl)c2ccccc2N1C(=O)CCl (stereo unspecified),,-9.43%
NN=C(NN=Cc1ccccc1)c1ccccc1,,-1.74%
Cc1ccc2c(c1)C1CN(C)CCC1N2S(=O)(=O)c1ccc(Oc2ccc([N+](=O)[O-])cc2)cc1 (stereo unspecified),8.91 µM (active),
CN(C(=O)c1cccc(NC(=O)Cc2cccc(NC(=O)C3CCCN(C(=O)C4CC4)C3)c2)c1)C1CCC1 (stereo unspecified),,14.2%
O=C(Nc1ccccc1)Oc1cccc2cccnc12,,-8.43%
COc1ccc(CNCCCn2cnc3c(OCc4ccccc4)ncnc32)cc1,,-11.6%
CC(C)[C@@H](C(=O)OCC(=O)c1ccc2c(c1)NC(=O)CO2)N1C(=O)c2ccccc2C1=O,,0.762%
CCOc1cccc(SCc2noc(C(=O)NC(C)C)c2C(=O)O)c1,,-8.82%
CN(Cc1ccccc1)CC(O)COc1ccc(CNCc2cc3ccccc3s2)cc1 (stereo unspecified),10 µM (active),
COc1cccc(CNC(=O)c2nnn(CC(=O)Nc3cc(Cl)ccc3C)c2N)c1,,-7.07%
CC1CN(Cc2ccccc2)C(=S)NC1=O (stereo unspecified),,1.89%
CCOc1ccccc1N1CCN(C(=O)c2ccc3[nH]c(C)c(C)c3c2)CC1,2.51 µM (active),
Cc1ccc(S(=O)(=O)CCC(=O)OCC(=O)N(C)Cc2ccccc2)cc1,,4.47%
Cc1onc(-c2c(F)cccc2Cl)c1C(=O)Nc1cccc(S(=O)(=O)N2CCCCC2)c1,,-0.171%
Oc1cccc(/C=N/Nc2ccc(Cl)nn2)c1O,2.82 µM (active),
Cc1cn(C2CC(O)C(CO)O2)c(=O)n(CCCc2ccccc2)c1=O (stereo unspecified),,-2.05%
CC(C)=CCc1ccc(O)c(=O)cc1C(C)C,,-14.1%
c1ccc2c(c1)OC1OC2Oc2ccccc21,,12.3%
CC(=O)Nc1ccc(C(=O)Nc2cc(S(=O)(=O)N3CCOCC3)ccc2N2CCOCC2)cc1,,-3.85%

Structure (SMILES),Potency,"activity change, negative = inhibition"
CCCCCCCCNS(=O)(=O)CCNC1CCCCC1,,6.43%
CC(C)(C)OC(=O)NNc1c2ccccc2nc2ccccc12,,-8.44%
O=C(NN=Cc1ccccc1O)NN=Cc1ccccc1O,,-13.6%
COc1cc(C2c3cc4c(cc3C(O)C3COC(=O)C23)OCO4)cc(OC)c1OC (stereo unspecified),,-8.49%
COc1cc(C)cc(CN2CCC(Cc3ccccc3)CC2)c1O,,-15.2%
O=C(Cc1ccc(S(=O)(=O)N2CCOCC2)s1)Nc1ccc(Br)c(C(F)(F)F)c1,,-17.8%
CSCCC(NC(=O)COc1ccccc1)C(=O)N1CCN(c2cccc(C(F)(F)F)c2)CC1 (stereo unspecified),,-9.29%
Cc1cc(C)c([N+](=O)[O-])cc1-c1ccc(/C=N/NC(=O)c2nonc2N)o1,,2.06%
CSCCC(NC(=O)COc1ccccc1)C(=O)OCc1ccc(Cl)cc1 (stereo unspecified),,1.9%
CC(NC(=O)c1ccccc1)C(=O)Nc1ccccc1 (stereo unspecified),,2.25%
CC(C)Cn1cnc2c(SCc3ccc(Cl)cc3)nc(N)nc21,,2.74%
NC(=S)NN=C1CCCC(C(F)(F)F)C1 (stereo unspecified),,-2.84%
O=C(NN=CC=Cc1ccccc1)C(O)C(O)C(=O)NN=CC=Cc1ccccc1 (stereo unspecified),,4.29%
Cc1c(/C=N\NC(=O)c2cc3ccccc3o2)c2ccccc2n1C,3.55 µM (active),
O=c1[nH]c2c(c(=O)n1-c1ccccc1)CCO2,,3.17%
COc1cccc(CNC(=O)c2nnn(CC(=O)Nc3cc(C)ccc3C)c2N)c1,,-1.4%
O=C(CCNC(=O)c1ccc(Cl)cc1)NC1CCCc2ccccc21 (stereo unspecified),5.62 µM (active),
CCOc1ccccc1NC(=S)C(=C([O-])c1ccc2c(c1)OCCO2)[n+]1ccc(CC)cc1,,-8.87%
O=[N+]([O-])c1ccc(NS(=O)(=O)c2ccccc2)c(Cl)c1,,-0.654%
CC(NC(=O)CCC(=O)N1CCN(S(=O)(=O)c2ccc(Cl)cc2)CC1)c1ccccc1 (stereo unspecified),,-7.34%
Cc1cc(C)c(C=NNc2nc3c([nH]2)c(=O)n(C)c(=O)n3C)c(C)c1,,0.257%
CCCNC(=O)c1onc(CSc2ccc(F)cc2)c1C(=O)NC(C)C,,9.02%
CC(C)(C)OC(=O)N1CCC(C(=O)Nc2cccc(C(=O)NCCc3ccccc3)c2)CC1,,21%

Structure (SMILES),Potency,"activity change, negative = inhibition"
CC(=O)OCC(=O)C1(O)CCC2C3CC(C)C4=CC(=O)CCC4(C)C3C(O)CC21C (stereo unspecified),,-5.75%
O=S(=O)(Cc1ccc(Cl)cc1Cl)c1ccc(Cl)cc1,,-13.8%
COc1ccc(C(=O)Nc2cccc(NC(=O)c3ccc(OC)cc3OC)n2)c(OC)c1,,10.8%
CCCCC(=O)NC(c1ccc(OC)c(OC)c1)c1ccc2cccnc2c1O (stereo unspecified),,-13.8%
O=S1(=O)CSCS(=O)(=O)C1,,2.84%
CC(C)OC(=O)c1ccc(NCc2cc(O)ccc2O)cc1Cl,,4.35%
O=C(N/N=C/c1ccccn1)c1ccc(S(=O)(=O)N2CCCCCC2)cc1,,5.59%
C/C(=N\Nc1ccccc1)c1cccs1,,-0.263%
COC(=O)c1c(CCl)noc1C(=O)NC(C)C,10 µM (active),
COc1ccc2c(c1)C(=O)CC(c1ccccc1)O2 (stereo unspecified),,-5.17%
COc1ccc(NC(=S)NC2CCS(=O)(=O)C2)cc1 (stereo unspecified),,13.3%
O=C(NCCCn1ccnc1)c1cc(Br)c(Br)s1,,5.42%
CC(=O)OC1CCC2(C)C(=CCC3C4CC(=O)N(O)C(=O)C4(C)CCC32)C1 (stereo unspecified),,-4.19%
O=c1c2ccccc2ncn1CCc1ccncc1,,-2.13%
Cc1ccc2nc(-c3ccc(Br)cc3)cn2c1,2.82 µM (active),
O=C(NCCCn1ccnc1)c1ccccc1F,,1.64%
COc1cc(CN2CCC(C(N)=O)CC2)ccc1OCc1ccccc1,,-0.173%
Clc1ccc(-c2cc(-c3ccccn3)on2)c(Cl)c1,0.891 µM (active),
COc1cccc(/C=N/Nc2ccc(S(=O)(=O)Nc3ccccc3C(=O)O)cc2[N+](=O)[O-])c1O,,0.183%
O=C(Nc1ccc(S(=O)(=O)Nc2nccs2)cc1)c1cc(-c2ccncc2)nc2ccccc12,,1.2%
CC1=CC(=NNS(=O)(=O)c2ccc([N+](=O)[O-])cc2)CC(C)(C)C1,,-2.04%
COC(=O)CNC(=O)c1cc(-c2ccncc2)nc2ccccc12,,-0.0987%
C[C@@H](NC(=O)[C@@H]1Cc2ccccc2CN1)C(=O)NC1CCCC1,7.08 µM (active),

Structure (SMILES),Potency,"activity change, negative = inhibition"
O=C(NCc1cccc(C(F)(F)F)c1)c1cccc(S(=O)(=O)N2CCN(Cc3ccccc3)CC2)c1,,1.34%
COc1cc(/C=C/c2ccc(/C=C/c3cc(OC)c(OC)c(OC)c3)cc2)cc(OC)c1OC,,5.42%
O=C1CC(N2CCN(C(c3ccccc3)c3ccccc3)CC2)C(=O)N1 (stereo unspecified),,-0.34%
Nc1ncnc2c1cnn2C1CC(O)C(CO)O1 (stereo unspecified),,1.67%
CCc1ccc(C(=O)C(C)OC(=O)CN2C(=O)NC3(CCCC3)C2=O)cc1 (stereo unspecified),,-1.56%
CCOC(=O)c1c(C)[nH]c2c1-c1ccccc1C(=O)C2=O,5.62 µM (active),
O=C(O)c1ccc(Cn2cnc3c(=S)nc[nH]c32)cc1,,-3.45%
CCOc1ccc(/C=C(/C#N)c2nnc(N3CCOCC3)n2-c2ccccc2)cc1OC,,-3.57%
O=C1C[C@@H]2c3c(cccc3CN1Cc1ccccc1)C[C@@H](O)[C@H]2O,,4.62%
Cc1cccc(NC(=S)N2CCC(C(=O)c3ccc(F)cc3)CC2)c1,,-2.65%
COc1cccc(/C=N/Nc2ccc(Cl)nn2)c1,,5.63%
COc1ccc(C(=O)NC2=NCCS2)c(OC)c1,,-9.96%
NC(=O)Nc1ccc(C(=O)OCC(=O)NC2CCCc3ccccc32)cc1 (stereo unspecified),,2.72%
OCC(O)C1OCOC(C(O)CO)C1O (stereo unspecified),,9.73%
CC(C)(C)S(=O)(=O)N1Cc2cc(CO)cc(CCO)c2[C@H]1CCO,,2.5%
Oc1ccccc1CN1CCN(C(c2ccccc2)c2ccccc2)CC1,,7.27%
Cc1[nH]c2ccc(C(=O)N3CCN(C)CC3)cc2c1C,,-8.89%
O=C(Cn1cnc2c(OCc3ccccc3)ncnc21)NCc1nc2ccccc2[nH]1,,20.3%
O=C(Nc1ncccc1O)c1ccc(S(=O)(=O)N2CCCC2)cc1,7.94 µM (active),
COc1cc(/C=N/N=C(\N)c2nonc2N)cc(OC)c1OC,,2.87%
COc1cc(SC)ccc1C(=O)NCCOc1ccccc1Cl,,-1.79%
CCCN(CCC)S(=O)(=O)c1cc2c(cc1Br)CCN2C(=O)CC,,6.75%
CC(CNC(=O)Cn1cnc2c(OCc3ccccc3)ncnc21)c1ccccc1 (stereo unspecified),,6.59%

Structure (SMILES),Potency,"activity change, negative = inhibition"
CCc1nc(Nc2ccc(NC(C)=O)cc2)c2oc3ccccc3c2n1,,8.93%
Cc1ccc(C(=O)N2CCN(C(=O)N3CCOCC3)CC2)cc1,,1.5%
Cc1csc(NC(=O)c2ccc(C)s2)n1,,-4.48%
Cc1ccc(-c2cn3cc([N+](=O)[O-])ccc3n2)cc1,,-15%
Cc1ccc(C(=O)O/N=C(\N)c2ccccn2)cc1Cl,8.91 µM (active),
O=C(Nc1ncccc1O)c1ccc(S(=O)(=O)N2CCCCCC2)cc1,,0.388%
Cc1ccc(-c2cn3cc(C)ccc3n2)cc1,,-13%
CCN(CC)CCNC(=O)c1ccc(NC(=O)c2cc(-c3ccncc3)nc3ccccc23)cc1,10 µM (active),
O=C(Cc1ccc(Cl)cc1)NC1CCS(=O)(=O)C1 (stereo unspecified),,0.7%
O=C(NCCc1ccccc1)c1cccc(NC(=O)c2ccccc2)c1,,1.44%
COc1ccc(N=C2C=CC(=O)O2)cc1,,-4.89%
CCCC(O)(c1ccccc1)C(c1ccccc1)c1ccccn1 (stereo unspecified),,0.751%
COc1cc(/C=C2\Oc3ccc(C#Cc4ccc(O)cc4)cc3C2=O)cc(OC)c1,4.47 µM (active),
Cc1ccccc1-c1ccc(Nc2ccc(C(=O)N3CCOCC3)cc2)nn1,,-5.32%
Cc1oc2c(c1C(=O)N1CCOCC1)C(=O)c1ccccc1C2=O,2.51 µM (active),
COc1ccc(C2NCCCC2c2ccccc2)cc1 (stereo unspecified),,6.59%
COc1cc(SC)ccc1C(=O)Nc1nc(C)cs1,0.891 µM (active),
COc1ccccc1N1CCN(C(=O)c2ccc(Cl)c(S(=O)(=O)N3CCCC3)c2)CC1,,-0.654%
Cc1ccsc1/C=N/Nc1ccc(Cl)nn1,,11.8%
